The nature of the assay: Peg3 promoter luciferase inhibitors, potency, dose response, cell-based, HeLa, CREF/GAPDH counter-screen panel (AID 624167). As to conditions: CREF/GAPDH counter-screens; run 2, dose range 1, at 100 µM (top of the series). (The purpose of a counterscreen is to sort out artefacts and off-target activity.)
A word on the inhibition: it is the drop in the measured response relative to a control, in per cent. A lower inhibition goes with little suppression. `CCSc1nc2ccccc2n1C(=O)/C=C\c1ccc(OC)c(OC)c1` came in with an inhibition of 81.2%.
The value for `Cc1ccc(C)c(S(=O)(=O)N2CCN(c3ncnc4sccc34)CC2)c1` was 61.2%.
As to `CCC(C)Cn1c(O)cc2nn(-c3nc4ccccc4s3)c(=O)c-2c1C` (stereo not drawn), the inhibition stood at 95.7%.
The value for `CC(C)CC1C(=O)N(Cc2cn(Cc3ccco3)nn2)CCS(=O)(=O)N1Cc1ccc(-c2ccc(F)cc2)cc1` (stereo not drawn) was 54.7%; that for `COc1ccc(/C=C2\SC(=S)N(CCCC(=O)NNC(=O)c3ccccc3O)C2=O)cc1` was 72.3%; that for `COc1ccc(/C=C2/CCCC(CN(C)C)C2=O)cc1` (stereo not drawn) was 67.1%.
As for `COc1cc(OC)c2cc(C(=O)N/N=C/c3ccccc3O)[nH]c2c1`, the inhibition stood at 73.3%.
The molecule `Cc1oc(-c2ccc3c(c2)OCCO3)cc1C(=O)O` came in with an inhibition of 97.9%.
The value for `Cc1cc(C)c(C)c(S(=O)(=O)N2CCN(C(=O)c3cc(=O)[nH]c4ccccc34)CC2)c1C` was 80.6%; that for `CCc1ccn2cc(-c3ccc4c(c3)OCO4)nc2c1` was 97.5%.
`O=C(O)c1ccc(N/N=C/c2ccc(OC(=O)c3cccc(Cl)c3)cc2)cc1` gave an inhibition of 97.2%.
In turn, `O=C(O)c1ccc(CN2C(=O)c3cccc4c([N+](=O)[O-])ccc(c34)C2=O)cc1` returned an inhibition of 100%.
Regarding `O=c1c2ccccc2sc2nc(CCl)nn12`, the inhibition turned out to be 99.3%.
Take `O=C(COc1ccc2c(c1)CCC2)Nc1ccccn1`: the inhibition came to 94.9%.
The value for `CC1=NOC(=O)/C1=C\c1ccc(-c2ccccc2Br)o1` was 98.7%; that for `CC1=CC2C(C(O)CC3(C)C2CC(C)C32OCOC23COCO3)C2(C)C/C(=C\O)C(=O)C=C12` (stereo not drawn) was 100%.
With `CCc1ccc(/C=C2\SC(=S)N(CCCC(=O)NC3=NCCS3)C2=O)cc1`, the inhibition turned out to be 72.9%.
The value for `Cc1nc(C)c(C(=O)N/N=C/c2cc(Br)ccc2O)s1` was 6.13%; that for `CN1OC[C@@H]2CN(S(=O)(=O)c3cccc(C(F)(F)F)c3)[C@H](c3ccc(-c4cc5ccccc5o4)cc3)C[C@@H]21` was 70.9%; that for `COc1ccc(C(NC(C)=O)c2ccc3cccnc3c2O)c(OC)c1` (stereo not drawn) was 0.125%.
For the molecule `COc1cc(CNCCCN2CCOCC2)cc(Br)c1OCc1ccc(Cl)cc1`, the inhibition was determined as 90.7%.
In the case of `O=C(N/N=C/c1sc(N2CCOCC2)nc1-c1ccccc1)c1cccc(S(=O)(=O)N2CCCC2)c1`, the inhibition stood at 42.2%.
The value for `CN1C/C(=C/c2ccccc2[N+](=O)[O-])C(=O)/C(=C\c2ccccc2[N+](=O)[O-])C1` was 53.9%; that for `CC(=O)c1sc2c(c1OC(=O)c1ccc(Cl)cc1Cl)c(=O)n(-c1ccccc1)c(=S)n2-c1ccccc1` was 79.3%.
Take `C=CCc1cccc(/C=N/NC(=O)C(C)Nc2cccc(C)c2)c1O` (stereo not drawn): the inhibition was determined as 5.69%.
The value for `Cc1ccc(OCC(=O)c2cc(C)n(Cc3ccco3)c2C)c([N+](=O)[O-])n1` was 66.6%.
The value for `NS(=O)(=O)c1ccc(CCNc2nn3c(-c4ccc(F)c(Cl)c4)cnc3s2)cc1` was 75.5%; that for `Cc1ccccc1CNC(=O)C1CCCN(c2nnc(C)c3c(C)n(-c4ccccc4)nc23)C1` (stereo not drawn) was 94.8%; that for `CCOC(=O)c1c(SCCN2CCCCC2)n(-c2ccccc2)c(=S)n(-c2ccccc2)c1=O` was 98%.
As for `COc1ccc2c(c1)c(=Cc1ccc(N(C)C)cc1)c1cc(-c3ccccc3)[n+](C)n12`, the inhibition was determined as 99.9%.
The value for `CC1CC(C)C(=O)C(C(CC2CC(=O)NC(=O)C2)OC(=O)CC(=O)c2ccccc2)C1` (stereo not drawn) was 90.5%; that for `OCCCNc1nccc(-c2cc(Nc3cccc(Cl)c3)ncn2)n1` was 51.4%; that for `CCCCC(=O)NC(c1ccccc1)c1ccc2cccnc2c1O` (stereo not drawn) was 45.2%.

(Values after PubChem BioAssay AID624167 (Sanford-Burnham Center for Chemical Genomics, 2012).)
